A short description of test [1]: Immunotoxin (HA22) sensitization/mitigation study. Vehicle arm (PBS) (AID 1159510). Note: potency is the fitted concentration of half-maximal effect.
For test [2] the following is noted: Ebola virus entry assay, reporter ratio channel; Channel type: primary.
A short description of test [3]: qHTS assay for measurement of the activity of small molecule inhibitors on Zika virus induced Caspase-3 activity in human astrocytoma cells (AID 1224859; active = well fitted inhibition curve with a large enough effect). In a few lines:
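Inhibition of Zika-induced caspase-3/7 activity: SNB-19 cells, 1 h compound pretreatment, ZIKV 2 FFU/cell for 6 h at 37 C, Caspase-Glo luminescence read-out.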
(Quantitative high-throughput screening tests each substance at several concentrations.)

Test [4] in a line: qHTS assay for measurement of the activity of small molecule inhibitors on Zika virus induced Caspase-3 activity in human iPSC derived neural progenitor cells (hNPCs) (AID 1224857; active = well fitted inhibition curve with a large enough effect; note: nearly all actives have a fitted effect of over 65% in size; note: potency is the fitted concentration of half-maximal effect). In a few lines:
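After overnight (16–20 h) culture at 350 cells/well, hNPCs get compound, then ZIKV 2 FFU/cell one hour later. Six hours on, Caspase-Glo 3/7 is added and luminescence measured.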

For test [5] the following is noted: Ebola virus entry assay, blue channel (ratio component).
For test [6] the following is noted: Ebola virus entry reporter assay, green channel fluorescence. On the technique in general: A reporter such as luciferase makes a cellular process visible.
For test [7] the following is noted: Ebola virus entry cell assay, ratio channel.
The nature of test [8]: Immunotoxin (SS1P) sensitization/mitigation study. Vehicle arm (DMEM) (AID 1159513). Note: potency is the fitted concentration of half-maximal effect.

The structures appear in SMILES notation. Inconclusive results are not listed. For some assays here: Entries with a potency or affinity are not part of this list. Active and inactive are the calls of the source.

In the case of `O=C(c1cc(Cc2n[nH]c(=O)c3ccccc23)ccc1F)N1CCN(C(=O)C2CC2)CC1`, the Potency in test [1] was 14.8 µM (active).
One may read the AC50 as the midpoint of the concentration-response curve, whichever way the signal moves. On to `CCCCCCCCCC(CC)c1ccc(S(=O)(=O)O)cc1` (configuration not stated), for which the AC50 in test [2] was 31.6 µM (active). In addition, the Potency entry in test [3] was “inactive”.
Regarding `Cc1ccccc1C(C(=O)NC1CCCC1)N(C(=O)Cn1cnc2ccccc21)c1cccc(F)c1` (configuration not stated), the Potency in test [1] was 23.5 µM (active).
For `COc1ccc(C(c2ccc(OC)cc2)C(Cl)(Cl)Cl)cc1`, the AC50 in test [2] is 22.4 µM (active). Also, the Potency result in test [4] and in test [3] was “inactive” in each case.
In the case of `c1cc2ccc3cccc4ccc(c1)c2c34`, the result in test [2] and in test [5] was inactive. The Potency result in test [3] was “inactive”.
As for `Cc1cc(C(=O)NNCc2ccccc2)no1`, the molecule was called inactive in test [6] and in test [7].
`CC(=O)[O][Hg][c]1ccccc1`: the AC50 in test [2] was 4.47 µM (active). Besides, in test [4], the Potency entry was “inactive”.
Consider `CCCCOCCOc1nc(-c2ccc(C(=O)O)c(F)c2)sc1C`, for which, in test [1], the Potency is 0.0017 µM [activator] (active).
Take `O=C(O)CCCOc1ccc(Cl)cc1Cl`: the outcome in test [2] and in test [5] was inactive. Also, in test [3], the Potency result was “inactive”.
For `O=C(O)C(Cl)Cl`, the result in test [2] and in test [5] was inactive. The Potency result in test [4] and in test [3] was “inactive” in each case.
In the case of `Cc1nn(Cc2ccccc2Cl)c(C)c1CN(C)CC(O)COc1ccc(Cl)cc1` (configuration not stated), the Potency in test [1] is 26.4 µM (active).
In the case of `CN1[C@@H]2CC[C@H]1CC(OC(=O)C(O)c1ccccc1)C2` (some centres not stated), the result in test [5] was inactive.
On to `CNCc1ccc(-c2[nH]c3cc(F)cc4c3c2CCNC4=O)cc1`, for which the Potency in test [1] was 20.9 µM (active).
For the molecule `S=C(SSC(=S)N1CCCCC1)N1CCCCC1`, the result in test [2] and in test [5] was inactive. Moreover, the Potency result in test [3] was “inactive”.
`CC(C)(C)c1cc(C(C)(C)C)c(NC(=O)c2c[nH]c3ccccc3c2=O)cc1O`: the Potency in test [1] is 16.6 µM (active).
With `COc1ccc(CC2SC(=O)NC2=O)cc1C(=O)NCc1ccc(C(F)(F)F)cc1` (configuration not stated), in test [1], the Potency entry is “inactive”.
For `O=[N+]([O-])/N=C1\NCCN1Cc1ccc(Cl)nc1`, the outcome in test [2] and in test [5] was inactive. Further, the Potency entry in test [3] is “inactive”.
For the molecule `CN[C@@H](C)C(=O)N[C@H]1CCCC[C@H]2CC[C@@H](C(=O)N[C@@H](c3ccccc3)c3cn(CCCCc4ccc(CCCCn5cc([C@@H](NC(=O)[C@@H]6CC[C@@H]7CCCC[C@H](NC(=O)[C@H](C)NC)C(=O)N76)c6ccccc6)nn5)cc4)nn3)N2C1=O`, in test [1], the Potency entry is “inactive”.
`COc1ccc(CCN2CCN(CCCc3ccccc3)CC2)cc1OC`: the Potency in test [1] was 23.5 µM (active).
Same read-out and setting: under `Clc1ccc2ncc(-c3cccc(NC4CNC4)n3)n2c1` stands 20.9 µM (active); under `Cc1cccc(-c2[nH]c(C(C)(C)C)nc2-c2ccc3nccnc3c2)n1`, “inactive”.
As to `C=CCC1=C(C)C(OC(=O)C2C(C=C(C)C)C2(C)C)CC1=O` (configuration not stated), the outcome in test [2] and in test [5] was inactive. Also, in test [3], the Potency entry was “inactive”.
Turning to `CC(O)=C(C#N)C(=O)Nc1ccc(C(F)(F)F)cc1`, the Potency in test [1] is 16.6 µM (active).
Take `CN(C)C1CCN(C(=O)c2ccc(NC(=O)Nc3nc(N4CCOCC4)nc(N4CCOCC4)n3)cc2)CC1`: in test [1], the Potency was 0.166 µM (active).
Turning to `COc1cc2nccc(Oc3ccc(NC(=O)Nc4cc(C)on4)c(Cl)c3)c2cc1OC`, the Potency in test [1] was 18.7 µM (active).
Regarding `Nc1ccc(N=Nc2ccccc2)cc1`, the outcome in test [2] was inactive. Further, the Potency in test [4] is 28.2 µM (active).
Consider `O=C(O)c1ccc(-c2c[nH]c3ccc(-c4ccccc4)cc23)cc1C1CCCC1`, for which, in test [1], the Potency result was “inactive”.
Turning to `CNC1CCN(C(Cc2cccc(-c3ccncc3)c2)C(=O)c2sc3c(F)ccc(F)c3c2Cl)CC1` (configuration not stated), the Potency in test [1] was 20.9 µM (active).
As to `O=S(=O)(O)C(F)(F)C(F)(F)C(F)(F)C(F)(F)C(F)(F)C(F)(F)C(F)(F)C(F)(F)F`, the result in test [2] and in test [5] was inactive. In test [3], the Potency result is “inactive”.
`CCCN(CCC)c1c([N+](=O)[O-])cc(S(N)(=O)=O)cc1[N+](=O)[O-]`: the AC50 in test [2] was 8.91 µM (active). Besides, the Potency result in test [4] and in test [3] was “inactive” each time.
In the case of `CN(C)c1ccc(Nc2nc(N)n(C(=O)c3c(F)cccc3F)n2)cc1`, in test [1], the Potency was 20.9 µM (active).
Consider `CN(C)CCCNC(=O)c1ccc(-c2cc(O)c3ncccc3c2)cc1`, for which the Potency in test [1] was 16.6 µM (active).
Take `COc1cccc2c1C(=O)c1c(O)c3c(c(O)c1C2=O)C[C@](O)(C(=O)CO)C[C@@H]3O[C@H]1C[C@H](N)[C@@H](O)[C@H](C)O1`: in test [7], the AC50 is 7.08 µM (active).
Take `CN1CCN(CCOc2cc(OC3CCOCC3)c3c(Nc4c(Cl)ccc5c4OCO5)ncnc3c2)CC1`: the Potency in test [1] is 20.9 µM (active).
Same read-out and setting: under `COc1cccc(OC)c1-c1cc(C(=O)NC2(C(=O)O)C3CC4CC(C3)CC2C4)nn1-c1ccnc2cc(Cl)ccc12` (configuration not stated) stands 29.6 µM (active).
With `NC(=O)c1ccc(-c2nc(-c3ccc4c(c3)OCCO4)c(-c3ccccn3)[nH]2)cc1`, the Potency in test [1] was 20.9 µM (active). In test [8], the Potency result is “inactive”.
As for `O=C(C=Cc1cccc(S(=O)(=O)Nc2ccccc2)c1)NO`, the Potency in test [1] is 0.264 µM (active); in test [8] it was 0.833 µM (active).
